Source: PubChem (National Center for Advancing Translational Sciences (NCATS))
GALK inhibitor: inhibits human galactokinase. Potency, µM (highest dose often 57.5 µM), actives largely listed as inhibitors. recombinant GALK, Kinase-Glo ATP luminescence, 1 h. 44,000 tested, under 10 active. P51570
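Compounds were pinned into ATP buffer, then GALK-galactose mix was added (final 5 nM enzyme, 35 uM ATP, 100 uM galactose, pH 8.0). After 1 h at room temperature, Kinase-Glo Plus was added and luminescence read.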
FH mod: Identification of activators of human fumarate hydratase by quantitative high-throughput screening; 54,000 compounds, 0.22% hits; Potency, µM (titrated, usually from 79.9 µM), most hits filed as inhibitors; Fumarate hydratase, mitochondrial (Homo sapiens), P07954; FH coupled MDH/diaphorase resazurin fluorescence, 15 min; AID 1347055, 2019; also: the screen sought activators but most active calls are inhibition curves; nearly all actives have a fitted effect of over 45% in size
Target sequence (P07954 whole entry, looked up): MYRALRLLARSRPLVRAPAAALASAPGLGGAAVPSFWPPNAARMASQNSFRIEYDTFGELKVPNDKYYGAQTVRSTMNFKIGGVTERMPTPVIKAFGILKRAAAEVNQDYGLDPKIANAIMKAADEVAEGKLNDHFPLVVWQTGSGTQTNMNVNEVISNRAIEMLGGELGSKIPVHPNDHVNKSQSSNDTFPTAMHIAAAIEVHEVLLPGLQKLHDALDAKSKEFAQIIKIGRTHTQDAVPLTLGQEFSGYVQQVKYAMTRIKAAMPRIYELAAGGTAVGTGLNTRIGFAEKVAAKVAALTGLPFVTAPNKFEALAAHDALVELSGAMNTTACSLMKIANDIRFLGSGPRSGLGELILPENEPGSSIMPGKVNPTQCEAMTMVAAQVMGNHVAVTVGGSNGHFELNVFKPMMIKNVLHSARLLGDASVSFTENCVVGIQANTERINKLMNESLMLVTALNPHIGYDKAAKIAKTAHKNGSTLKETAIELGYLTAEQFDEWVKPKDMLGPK
B2AR arrestin ag: ADRB2 beta-arrestin recruitment. P07550. HTLA Tango cells, beta-arrestin recruitment, luciferase luminescence, 18 h. Potency, µM (highest dose often 46.1 µM), hits mostly activators. 44,000 tested, under 10 active
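Tango cells (recombinant beta2-AR, beta-arrestin, tTA-driven luciferase), 1500/well in DMEM 1% FBS, treated 18 h at 37 °C with compounds up to 46 µM; luciferin mix added, luminescence read after 15 min; %activity curves fitted and curve-classed.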
NTMT1 inhibitor: inhibitors of human N-terminal methyltransferase NTMT1; Q9BV86; NTMT1 MTase-Glo SAH luminescence, purified enzyme; Potency, µM (doses to about 114 µM), hits mostly inhibitors; 59,000 compounds, 2.5% hits; AID 1645870; also: nearly all actives have a fitted effect of over 65% in size
GPR32 ag: GPR32 (DRV1) agonism, beta-arrestin recruitment | O75388 | CHO-K1 GPR32 beta-arrestin PathHunter luminescence, 90 min; zero percent set by DMSO-only wells | activation, % at 76.9 µM | 48,000 compounds, 2.5% hits;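 active = activation of at least 60% and not above a set upper limit, about 1 call in 100 departs from these limits; inconclusive = activation of 40% to 60%, or above that upper limit; inactive = activation under 40%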
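Engineered CHO-K1 line co-expressing GPR32-ProLink and EA-beta-arrestin. Compound treatment lasted 90 min at 37 °C. Luminescence was recorded after 1 h with substrate at ambient temperature, relative to DMSO basal wells.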
PTAP-TSG101 blk: TSG101-PTAP interaction inhibition, HIV-1 budding; 44,000 tested, under 10 active; Fluorescence polarization, FITC-PTAP peptide/Tsg101, 20 min; Q99816; Potency, µM (doses to about 115 µM), usual class: inhibitors; AID 1347069
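The Tsg101 binding domain, at 10 uM final, is mixed with compound and a FITC peptide bearing the PTAP motif (50 nM final). After 20 min at r.t., polarization is measured; actives defined by CRC class, efficacy cut-off 60% inhibition.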
Sfp qHTS opt: inhibitors of Bacillus subtilis Sfp PPTase, optimization followup; purified Sfp PPTase enzyme activity, qHTS; AID 540350; Potency, µM (titrated, usually from 114 µM), usual class: inhibitors; shares compounds with NTMT1 inhibitor; 230 compounds, 78% hits
HM489 growth: reduces growth of B. subtilis HM489 strain; shares compounds with NTMT1 inhibitor; B. subtilis HM489 (acpS-) growth, BacTiter-Glo, 5 h; Potency, µM (doses to about 114 µM), actives largely listed as inhibitors; 220 compounds, 50% hits; AID 540353
Sfp PPTase gel: inhibits B. subtilis Sfp PPTase in gel assay; purified Sfp PPTase, gel-based product detection; 220 compounds, 54% hits; shares compounds with NTMT1 inhibitor; Potency, µM (top dose mostly 250 µM), hits mostly inhibitors
Sfp gel: inhibits B. subtilis Sfp PPTase in gel-based assay. shares compounds with NTMT1 inhibitor. purified Sfp PPTase, gel-based product detection. Potency, µM (top dose mostly 250 µM), actives largely listed as inhibitors. 45 compounds, 90% hits
Sfp inh SAR2: Sfp phosphopantetheinyl transferase inhibition, SAR round 2. shares compounds with NTMT1 inhibitor. purified Sfp enzyme, PPTase activity, qHTS. Potency, µM (top dose mostly 57.1 µM), usual class: inhibitors. 230 compounds, 87% hits
hGST ctr: inhibits hGST A1-1 in Sfp inhibitor counter-screen. shares compounds with NTMT1 inhibitor. hGST A1-1 enzyme activity counter-screen, qHTS. Potency, µM (titrated, usually from 114 µM), hits mostly inhibitors. 55 tested, under 10 active
HSD17B4 inh: inhibits human HSD17B4, off-target for HPGD inhibitors. shares compounds with NTMT1 inhibitor. purified HSD17B4, estradiol/NAD+, NADH fluorescence. Potency, µM (highest dose often 57.1 µM), most hits filed as inhibitors. 230 compounds, 10% hits. AID 743187
ALDH1A1 counter: ALDH1A1 (human) inhibition, HPGD counter-screen | shares compounds with NTMT1 inhibitor | recombinant ALDH1A1, NADH fluorescence, propionaldehyde/NAD+ | Potency, µM (titrated, usually from 57.1 µM), most hits filed as inhibitors | 230 compounds, 93% hits | AID 743195
NNMT counter: counter-screen for NTMT1 inhibitors: human NNMT inhibition; shares compounds with NTMT1 inhibitor; Potency, µM (top dose mostly 57.1 µM), usual class: inhibitors; 120 compounds, 10% hits; NNMT MTase-Glo luminescence, SAH detection
A number is an active result; i = inactive; ? = inconclusive; nt = not tested or not shown; ! = a repeat was not active. This is a sample that favours compounds with a hit; in the whole collection about 3.7% have one here. Unless noted, calls follow the shape of the dose curve; as a rule, active = well fitted curve in the direction sought with a large enough effect; inconclusive = small, poorly fitted or top-dose-only effect, or another doubt; inactive = no such curve, though single readings can be large; an effect the other way counts as inactive or inconclusive.

SMILES | GALK inhibitor | FH mod | B2AR arrestin ag | NTMT1 inhibitor | GPR32 ag | PTAP-TSG101 blk | others
CCCCCOc1ccc(-c2cc(-c3ccc(C(=O)N[C@H]4C[C@@H](O)[C@@H](O)NC(=O)C5[C@@H](O)[C@@H](C)CN5C(=O)C([C@H](O)CC(N)=O)NC(=O)C([C@H](O)[C@@H](O)c5ccc(O)c(OS(=O)(=O)O)c5)NC(=O)C5C[C@@H](O)CN5C(=O)C([C@@H](C)O)NC4=O)cc3)no2)cc1 (some centres undefined) | nt | i | nt | i | nt | nt
O=C(NC1CCCc2c1cnn2-c1ccc(F)cc1F)c1cnon1 (centres undefined) | nt | nt | nt | i | nt | nt
COc1cccc(NC(=S)N2CCN(c3cc(Cl)cc(Cl)c3)CC2)n1 | nt | nt | nt | ? | nt | nt | Sfp qHTS opt=?;HM489 growth=i;Sfp PPTase gel=?;Sfp gel=i;Sfp inh SAR2=?;hGST ctr=1.87µM;HSD17B4 inh=i;ALDH1A1 counter=8.57µM
COc1ccc(-c2ccc3ncc4c(c3c2)n(-c2ccc(N3CCNCC3)c(C(F)(F)F)c2)c(=O)n4C)cn1 | nt | ? | nt | 15.8µM! | nt | nt | NNMT counter=i
c1ccc(-c2oc3ncnc(NC[C@@H]4CCCO4)c3c2-c2ccccc2)cc1 | nt | i | nt | 10µM | nt | nt | NNMT counter=?
CCC1(O)CC2CN(CCc3c([nH]c4ccccc34)[C@@](C(=O)OC)(c3cc4c(cc3OC)N(C=O)C3[C@]45CCN4CC=C[C@@](CC)([C@@H](OC(C)=O)[C@]3(O)C(=O)OC)[C@H]45)C2)C1 (some centres undefined) | nt | i | nt | nt | i | nt
C[C@]12CCC3[C@@H](CC[C@H]4NC(=O)C=C[C@]34C)[C@@H]1CC[C@@H]2C(=O)Nc1cc(C(F)(F)F)ccc1C(F)(F)F (some centres undefined) | nt | nt | nt | i | nt | nt
CCOc1ccc(Nc2nc(-c3c(C)nc4ccccn34)cs2)cc1 | nt | i | nt | i | nt | nt | NNMT counter=?
C=CC(C)(C)C12CC3C(=O)N4C(CC5(C(C)(C)C=C)c6ccccc6NC45)C(=O)N3C1Nc1ccccc12 (centres undefined) | nt | i | nt | i | nt | nt
Cc1ccc(NC(=O)Cn2nnc(C(=O)NCCc3ccccc3)c2N)cc1C | i | i | i | i | i | i
Nc1ncnc2c1ncn2[C@@H]1O[C@@H](CO)[C@H](O)[C@H]1O | nt | i | nt | i | nt | nt
COc1ccc(C(=O)Nc2nnc(-c3ccco3)o2)cc1 | nt | nt | nt | i | nt | nt
Cc1cc(C)c2sc(N3CCN(C(=O)c4ccc(N(C)C)cc4)CC3)nc2c1 | i | ? | i | i | i | i
COc1cc2ncnc(Nc3ccc(F)c(Cl)c3)c2cc1NC(=O)/C=C/CN1CCCCC1 | nt | i | nt | 8.9µM | nt | nt | NNMT counter=?
CCC(=O)NC(c1ccco1)c1cc([N+](=O)[O-])c2cccnc2c1O (centres undefined) | nt | nt | nt | i | nt | nt
CNS(=O)(=O)c1ccccc1Nc1nc(Nc2ccc(N3CCN(C)CC3)cc2OC)ncc1Br | nt | i | nt | ? | nt | nt
Cc1ccc(-n2ncc3c(Nc4cccc(C)c4C)ncnc32)cc1 | i | i | i | i | i | i
CCCC1=CC2=C(CO1)C(=O)C(C)(O)C(OC(=O)c1c(C)cc(OC)cc1O)C2 (centres undefined) | nt | i | nt | i | nt | nt
O=C(Nc1ccccc1)N1CCN(Cc2ccc3ccccc3n2)CC1 | nt | i | nt | i | nt | nt
Cc1cc(O)c(-c2ccc([C@@H](C)CN(C)C)cc2)c2c1[nH]c(=O)c1sccc12 | nt | ? | nt | 25.1µM | nt | nt | NNMT counter=?
